A selection: hits, their analogues and other compounds. The true share with any hit is near 18%.
Gal4-VP16 FLuc: counter-screen for ROR gamma inhibitors: Gal4-VP16 reporter; Drosophila S2 Gal4-VP16 UAS-luciferase, luminescence, 20 h; Potency, µM (top dose mostly 53.6 µM), without a hit: top-dose activity, negative = inhibition, actives largely listed as inhibitors; 310,000 tested, 3.5% active; AID 2546;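 note: Gal4-VP16 expression switched on by copper sulfate through the metallothionein promoter; potency is the fitted concentration of half-maximal effect; nearly all actives have a fitted effect of over 50% in size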
TDP1 cell noCPT: qHTS for Inhibitors of human tyrosyl-DNA phosphodiesterase 1 (TDP1): qHTS in cells in absence of CPT; DT40 Tdp1-/- hTDP1 cells, no CPT, ATP luminescence, 48 h; Potency, µM (highest dose often 46.2 µM), without a hit: at the top dose activity change, negative = growth inhibition, hits mostly inhibitors; 420,000 tested, 15% active; AID 686978, 2013; note: potency is the fitted concentration of half-maximal effect; nearly all actives have a fitted effect of over 55% in size
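DT40 Tdp1-/-;hTDP1 cells, no CPT (DMSO vehicle only), 400 cells/well; compounds pin-transferred; ≥48 hr, 37 °C; CellTiter-Glo 30 min RT dark, luminescence read.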
DT40 TDP1 CPT: DT40-hTDP1 cell growth loss with CPT; chicken DT40 Tdp1-/-;hTDP1 cells + 20 nM CPT, ATP luminescence, 48 h; Potency, µM (top dose mostly 46.2 µM), for the others: at the top dose activity change, negative = growth inhibition, most hits filed as inhibitors; 420,000 tested, 12% active; note: potency is the fitted concentration of half-maximal effect; nearly all actives have a fitted effect of over 55% in size
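Chicken DT40 Tdp1-/- cells complemented with human TDP1, 400 cells/well, exposed to compounds plus 20 nM camptothecin for at least 48 h at 37 C; viability read as ATP content by CellTiter-Glo luminescence.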
LDHA block: inhibitors of human lactate dehydrogenase A; 480,000 tested, 0.15% active; purified LDHA, NADH/diaphorase-resazurin fluorescence; hits give low values; P00338; activity change, % (values are at about 110 or 230 µM); in the data active = activity change below about -30%; inconclusive = mostly about -25% to -30%;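 note: plate controls were DMSO wells for no effect and wells without enzyme for full effect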
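Human LDH5 (2 nM) was incubated with 0.06 mM NADH and 0.2 mM pyruvate for 5 min at room temperature in Tris pH 7.4. Remaining NADH was coupled through diaphorase/resazurin, and resorufin fluorescence was read at 0 and 20 min.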
IL1B secr inh: blocks inflammasome-driven IL-1 beta release | THP-1 LPS/ATP IL-1B secretion, AlphaLISA, 16 h; hits give low values | activity change, % at 57.5 µM | 360,000 tested, 4.7% active | AID 743279; in the data active = activity change below about -50%; inconclusive = mostly about -30% to -49%
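THP-1 cells pretreated 1 hr with compounds (up to 57.5 uM final), then stimulated with LPS (250 ng/mL final) plus ATP (1.25 mM final); secreted IL-1B measured by AlphaLISA after 16 hr, decreased signal indicating inhibition.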
RORg inh: inhibitors of mouse ROR gamma transcriptional activity; Drosophila S2 Gal4-RORgamma UAS-luciferase reporter, 20 h; P51450; Potency, µM (titrated, usually from 53.6 µM), for the others: at the highest dose activity change, negative = inhibition, most hits filed as inhibitors; AID 2551; 310,000 tested, 5.4% active; note: potency is the fitted concentration of half-maximal effect; nearly all actives have a fitted effect of over 60% in size
Target sequence (P51450 whole entry, looked up, the tested form may be a part): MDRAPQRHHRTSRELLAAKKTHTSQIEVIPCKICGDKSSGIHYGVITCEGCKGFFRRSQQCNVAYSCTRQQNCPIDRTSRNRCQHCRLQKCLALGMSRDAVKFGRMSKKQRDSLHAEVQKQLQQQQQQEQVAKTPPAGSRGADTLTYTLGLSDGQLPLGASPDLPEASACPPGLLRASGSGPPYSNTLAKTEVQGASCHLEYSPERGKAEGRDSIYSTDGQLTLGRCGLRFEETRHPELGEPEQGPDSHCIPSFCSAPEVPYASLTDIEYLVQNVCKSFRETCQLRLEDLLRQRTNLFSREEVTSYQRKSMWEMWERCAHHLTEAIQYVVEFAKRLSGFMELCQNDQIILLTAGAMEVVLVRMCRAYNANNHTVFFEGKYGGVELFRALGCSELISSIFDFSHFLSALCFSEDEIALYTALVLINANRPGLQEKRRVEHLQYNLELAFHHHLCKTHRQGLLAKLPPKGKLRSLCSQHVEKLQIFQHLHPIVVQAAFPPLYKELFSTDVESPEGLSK
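ROR gamma transcriptional activity was tracked as Gal4-UAS luciferase output in stably transfected Drosophila Schneider cells, with compound added 1 hr before 700 uM copper sulfate induction and a 20 hr ambient-temperature incubation.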
Starred values were filed as active, the others as inactive; ? = inconclusive; . = no result shown. Unless noted, calls come from the whole dose curve; as a rule, active = well fitted curve in the direction sought with a large enough effect; inconclusive = small, poorly fitted or top-dose-only effect, or another doubt; inactive = no such curve, though single readings can be large; an effect the other way counts as inactive or inconclusive. Unless noted, % is set by controls: 0 for no effect and ±100 for the full control effect.

SMILES	Gal4-VP16 FLuc	TDP1 cell noCPT	DT40 TDP1 CPT	LDHA block	IL1B secr inh	RORg inh
O=C(Nc1ccccc1)Nc1ccccc1C(=O)NCC1CC1	2%	-13%	-13%	-2	0	-15%
COC(C(=O)N/N=C(\C)CC(=O)Nc1ccc(N(C)C)cc1)c1ccccc1 (stereo not drawn)	-30%	-8%	2%	2	78	13µM*
CC(=O)c1sc2c(c1OC(=O)c1ccc(Cl)cc1)c(=O)n(-c1ccccc1)c(=S)n2-c1ccccc1	.	?	?	2	6	.
O=[N+]([O-])c1cccc(/C=N/Nc2nc(NCc3ccccc3)nc(N3CCOCC3)n2)c1O	-16%	?	13µM*	2	180	1%
NC(=O)c1ccccc1OCC(=O)N1CCCc2ccccc21	1%	?	?	-2	48	14%
O=C1CC(N2CCN(C3CC(=O)N(CCc4ccccc4)C3=O)CC2)C(=O)N1CCc1ccccc1 (stereo not drawn)	-2%	?	?	-4	6	38%
Cc1ccc(OCC(=O)Nc2ccc3nc(SCc4ccccc4)sc3c2)cc1	.	?	-23%	-5	.	.
CCC1(C)Cc2c(sc3nc(NN)n(C)c(=O)c23)CO1 (stereo not drawn)	14µM*	?	?	1	52	-10%
COc1ccc(C)cc1NC(=O)CN1CCN(c2ccc(F)cc2)CC1	0%	23µM*	21µM*	3	-12	13%
CCOC(=O)COc1cc(C)cc2oc(=O)cc(-c3ccccc3)c12	.	.	.	-4	.	.
C/C(=N\O)c1ccc(C(C)C)cc1	.	.	.	8	.	.
Cc1cccc(NC(=O)CSc2nc3ccc(NC(=O)COc4ccccc4C)cc3s2)c1	.	16µM*	15µM*	-1	.	.
COC(=O)[C@@]12CCCN1[C@H](c1ccc(SC3CCCCC3)cc1)[C@H]1C(=O)N(C)C(=O)[C@H]12	.	16µM*	?	-17	24	.
O=C(COc1ccc2nc3n(c(=O)c2c1)CCCCC3)NC1CC1	.	.	.	0	.	.
CCOc1ccc(/C=C/c2cc[n+](C)c3ccccc23)cc1OCC	.	?	?	8	.	.
COc1ccc2cc(C(=O)NCC(=O)NC3CC3)c(C)nc2c1	.	.	.	7	.	.
CC(C)CNC(=O)COC(=O)c1n[nH]c(=O)c2ccccc12	.	.	.	0	.	.
CCCCNC(=O)C[C@@H]1C[C@@]2(C(=O)OC)CCCCC=C2N(CCc2ccc(OC)c(OC)c2)C1=O	.	23µM*	?	-4	-13	.
CC1CCN(C(=O)c2ccc3c(c2NCCO)C(=O)c2ccccc2C3=O)CC1	-16%	18µM*	23µM*	5	-23	-42%
COc1ccc(OC)c(S(=O)(=O)Nc2ccc(-c3cn4ccc(C)nc4n3)cc2)c1	.	.	.	-5	.	.
COC(=O)COc1cccc(NC(=O)c2ccc(C)cc2)c1	?	-15%	-15%	-7	-3	?
Cc1cnc(NC(=O)C2COc3ccccc3O2)s1 (stereo not drawn)	8.9µM*	?	21µM*	-5	5	7.1µM*
COc1ccc(C2C(=O)N(C3CCCCC3)CC(=O)N2CCC2=CCCCC2)cc1 (stereo not drawn)	.	16µM*	?	-9	.	.
COC(=O)c1c(C)oc2ccc(N(C(=O)c3ccncc3)S(=O)(=O)c3c(C)cc(C)cc3C)cc12	.	1.2µM*	1.8µM*	-4	.	.
CCOC(=O)C1CCN(C(=O)CCc2c(C)nc3cc(-c4ccc(OC)cc4OC)nn3c2C)CC1	2%	?	?	-2	4	-12%
SMILES	Gal4-VP16 FLuc	TDP1 cell noCPT	DT40 TDP1 CPT	LDHA block	IL1B secr inh	RORg inh
COc1ccc(NC(=O)C(CC(=O)O)C(C)c2ccccc2)cc1 (stereo not drawn)	-3%	?	16µM*	-6	45	19%
CN1C2Cc3c(n(C)c4ccccc34)C1CC=C2CO (stereo not drawn)	.	3%	-1%	-7	38	.
CN(CC(=O)Nc1ccc(Cl)cc1)Cc1cc(F)cc2c1OCOC2	.	.	.	4	.	.
COCCC(=O)N1CCCC(C(=O)c2ccc(Oc3ccccc3)cc2)C1 (stereo not drawn)	-10%	21µM*	-29%	-7	-1	45%
CCN1C(=O)CC(N2CCN(c3ccc(C(=O)c4ccncc4)cc3)CC2)C1=O (stereo not drawn)	?	-13%	?	-7	17	0%
Oc1ccccc1/C=N/Nc1ccnc(SCc2ccccc2)n1	0.32µM*	0.082µM*	0.065µM*	-5	35	0.35µM*
O=C1C2C(C(=O)N1/N=C/c1ccc(N3CCCCC3)o1)C1C=CC2C12CC2 (stereo not drawn)	3.2µM*	15µM*	18µM*	-1	-26	-15%
Cc1cccc(NC(=O)COC(=O)c2ccc3ccccc3n2)c1	.	.	.	10	.	.
O=C(CSc1nc2ccccc2c(=O)n1Cc1ccco1)N1CCCCCC1	?	?	21µM*	-2	?	?
CN(C)S(=O)(=O)c1ccc2c(c1)C(=NNC(N)=O)c1cc(S(=O)(=O)N(C)C)ccc1-2	6%	?	16µM*	-1	-1	-1%
Cc1cc2nc(-c3ccc(SCc4ccc(C#N)cc4)nc3)[nH]c2cc1C	5%	23µM*	?	-9	-12	?
CCCCC(C)Sc1nc2c([nH]1)c(=S)n(C)c(=O)n2C (stereo not drawn)	.	5.2µM*	3.7µM*	3	-99*	.
Cc1cc(Cl)ccc1OCC(=O)N(Cc1sccc1C)C1CCS(=O)(=O)C1 (stereo not drawn)	.	18µM*	23µM*	-14	.	.
